Test results published in PubChem BioAssay (Tox21).
A number with no mark means an inactive call. Calls of active or inactive are those of the source. Calls come from the whole dose curve; as a rule, active = well fitted curve in the direction sought with a large enough effect in the repeat runs; inconclusive = weak or mixed curves; inactive = flat fitted curve, though single readings scatter.

test: qHTS assay to test for compound auto fluorescence at 535 nm (green) in HEK293 cell free culture (AID 720682); settings: cell-free medium, green autofluorescence 485/535 nm, active compounds read high; series mostly up to 91.3 µM; activity change: at the top concentration
Description: U.S. Tox21 Program National Center for Advancing Translational Sciences [NCATS] NIH Chemical Genomics Center [NCGC] U.S. Environmental Protection Agency [EPA] National Institutes of Environmental Health Sciences [NIEHS] National Toxicology Program [NTP] U.S. Food and Drug Administration [FDA] Tox21 Assay Overview: Compound auto fluorescence often interferes with screening of the compound library against various biological targets and signaling pathways. Some of these compounds may have fluorophoric properties. Such properties may interfere with the assay outputs resulting in false positives and/or negatives. To decrease such complications and ensure the compound activities are relevant in terms of biological response, the Tox21 10K compound library was screened for auto fluorescence. From the fluorophores used as reporter signals in our screening assays, the auto fluorescence equivalencies of compounds against three fluorophores have been evaluated: Triamterene, Fluorescein and Rose Bengal sodium for blue, green and red fluorescence, respectively. The fluorescence intensities were measured using Excitation/Emission wavelengths at 405/460nm, 485/535nm and 540/590nm for blue, green and red labels, respectively. This assay includes the green fluorescence data.
Tox21 Assay Protocol Summary: 5 uL of culture medium (DMEM containing 10% FBS) per well was dispensed into black wall/clear bottom 1536-well plates using a Multidrop Combi Dispenser (ThermoFisher Scientific, Waltham, MA). After 23 nL compound or DMSO vehicle was transferred into assay plate by a pintool work station (Kalypsys, San Diego, CA), fluorescence intensities in the assay plates were measured by an Envision (PerkinElmer, Shelton, CT) plate reader using three labels for measuring blue, green and red fluorescence at […] 460, 535 and 590nm respectively.
% is set by controls: 0 for no effect and ±100 for the full control effect.

| Compound | activity change | outcome |
| --- | --- | --- |
| CCN[C@H]1C[C@H](C)S(=O)(=O)c2sc(S(N)(=O)=O)cc21 | -0.145% [at 46 µM] |  |
| COc1ccnc(CS(=O)c2nc3cc(OC(F)F)ccc3[nH]2)c1OC (stereo not given) |  | inactive |
| CN1CCN(c2cc3c(nn2)Oc2ccccc2N3C)CC1 | -0.0632% [at 46 µM] |  |
| C[N+](C)(CCOc1ccccc1)Cc1cccs1 | -0.0642% [at 46 µM] |  |
| CC1=CC(=O)[C@H]2C[C@@H]1C2(C)C | -0.0563% |  |
| CCOC(=O)COC(=O)c1ccccc1C(=O)OCC | -0.0212% |  |
| COc1cc(-c2ccc(=O)[nH]n2)ccc1OC(F)F | -0.0159% [at 46 µM] |  |
| CC(C)(C)c1ccc(-c2ccc(C(C)(C)C)cc2)cc1 | 0.0063% |  |
| CCN1C=CN(C)C1C (stereo not given) | -0.0778% |  |
| CCN1CCOCC1 | -0.0048% |  |
| O=C1NC(=O)C2CC=CCC12 (stereo not given) | -0.0835% |  |
| Cc1c(N)c(=O)n(-c2ccccc2)n1C | -0.102% [at 18.6 µM] |  |
| C=C(C)C(=O)OCC1CCCO1 (stereo not given) | -0.085% |  |
| Nc1ccn([C@@H]2O[C@H](CO)[C@@H](O)[C@@H]2O)c(=O)n1 | 0.0525% |  |
| C=CCCC(=O)O | -0.0034% |  |
| NC(=O)N[C@@H](CCC(=O)O)C(=O)O | 0.0694% [at 46 µM] |  |
| CCCCCCC1CCC(=O)O1 (stereo not given) | 0.085% [at 95.7 µM] |  |
| Cc1ncc([C@@H](CCCCCCc2ccc3c(n2)NCCC3)CC(=O)O)cn1 | -0.0206% |  |
| CCNS(=O)(=O)c1ccc(C)cc1 | 0.205% [at 95.7 µM] |  |
| O=[N+]([O-])c1ccc(/C=N\O)o1 | -0.0135% [at 46 µM] |  |

| Compound | activity change | outcome |
| --- | --- | --- |
| CCO[Si](OCC)(OCC)c1ccccc1 | -0.304% |  |
| CCCOC(=O)CC | -0.0393% |  |
| CC1(C)OC[C@@H](COC(=O)CCc2ccc(OC[C@@H](O)CNCCNC(=O)N3CCOCC3)cc2)O1 |  | inactive |
| CCCCCCCCCCOc1cc2c(=O)c(C(=O)OCC)c[nH]c2cc1OCC | -0.0303% [at 46 µM] |  |
| CC[N+](C)(CC)CCOC(=O)C1c2ccccc2Oc2ccccc21 | 0.0783% [at 46 µM] |  |
| OCCc1ccccn1 | -0.224% |  |
| CC1(C)[C@@H]2CC[C@@]1(C)[C@H](O)C2 | -0.112% |  |
| Cc1cccc(C)c1NC(=O)CC12CCCN1CCC2 | 0.0866% [at 46 µM] |  |
| CCCCOCCOC(=O)COc1cc(Cl)c(Cl)cc1Cl | -0.0215% |  |
| CCCCCCC#CC(=O)OC | -0.0205% |  |
| c1ccc(CCc2ccccc2)cc1 | 0.0612% |  |
| C[N+]12CCC(CC1)C(OC(=O)C(O)(c1ccccc1)c1ccccc1)C2 (stereo not given) | 0.0169% [at 18.6 µM] |  |
| CC(COc1ccccc1)NN (stereo not given) | 0.0512% [at 46 µM] |  |
| CN(C)[C@@H]1C(=O)C(C(=O)NCN2CCCC2)=C(O)[C@@]2(O)C(=O)C3=C(O)c4c(O)cccc4[C@@](C)(O)C3C[C@@H]12 (stereo not given in full) |  | inactive |
| NC(=O)N1c2ccccc2CC(=O)c2ccccc21 | -0.0197% [at 46 µM] |  |
| CC(C)NNC(=O)c1ccncc1 | -0.0186% [at 46 µM] |  |
| C=CC(=O)OCCCl | 0.0675% [at 95.7 µM] |  |
| CC(C)=CCC/C(C)=C/C#N | -0.0158% [at 95.7 µM] |  |
| CCCCOC(=O)CCC(C)=O | -0.0499% |  |
| O=C(O)Cc1csc(-c2ccc(Cl)cc2)n1 | 0.004% [at 46 µM] |  |
